# Assay results published in the supplement of paper PMC8728848.
# This is one part of a sample in which the strongest signals are shown more often than they occur.
# B1: MFG-E8 (Mus musculus), P21956 (protein)
# chain: MQVSRVLAALCGMLLCASGLFAASGDFCDSSLCLNGGTCLTGQDNDIYCLCPEGFTGLVCNETERGPCSPNPCYNDAKCLVTLDTQRGDIFTEYICQCPVGYSGIHCETETNYYNLDGEYMFTTAVPNTAVPTPAPTPDLSNNLASRCSTQLGMEGGAIADSQISASSVYMGFMGLQRWGPELARLYRTGIVNAWTASNYDSKPWIQVNLLRKMRVSGVMTQGASRAGRAEYLKTFKVAYSLDGRKFEFIQDESGGDKEFLGNLDNNSLKVNMFNPTLEAQYIKLYPVSCHRGCTLRFELLGCELHGCSEPLGLKNNTIPDSQMSASSSYKTWNLRAFGWYPHLGRLDNQGKINAWTAQSNSAKEWLQVDLGTQRQVTGIITQGARDFGHIQYVASYKVAHSDDGVQWTVYEEQGSSKVFQGNLDNNSHKKNIFEKPFMARYVRVLPVSWHNRITLRLELLGC
# Columns and labels:
# Experiment in all cases: glycan array binding signal (z-score within array); higher = stronger binding
# Conditions in all cases: glycan notation: IUPAC condensed, linker removed
# [1] = target: Fuc(a1-2)Gal(b1-3)GalNAc(a1-3)[Fuc(a1-2)]Gal(b1-4)GlcNAc
# Method in brief: (§1)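 The binding signal is a Z-score computed within each array. Data were drawn from 3228 arrays in the Consortium for Functional Glycomics database, restricted to those with a known protein sequence. Scores were averaged over arrays of the same protein sequence at different concentrations or buffers, and over linkers, and negative values can be taken as non-binding.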
# [2] = target: Fuc(a1-2)Gal(b1-4)GlcNAc(b1-2)[Fuc(a1-2)Gal(b1-4)GlcNAc(b1-4)]Man(a1-3)[Fuc(a1-2)Gal(b1-4)GlcNAc(b1-2)Man(a1-6)]Man(b1-4)GlcNAc(b1-4)GlcNAc
# Method in brief: as §1
# [3] = target: Fuc(a1-2)Gal6S(b1-3)GlcNAc6S
# Method in brief: as §1
# [4] = target: Fuc(a1-2)[Gal(a1-3)]Gal(b1-4)[Fuc(a1-3)]GlcNAc(b1-3)GalNAc
# Method in brief: as §1
# [5] = target: Fuc(a1-2)[GalNAc(a1-3)]Gal(b1-4)[Fuc(a1-3)]GlcNAc(b1-3)GalNAc
# Method in brief: as §1
# [6] = target: Fuc(a1-3)[Gal(b1-4)]GlcNAc(b1-4)Gal(b1-4)[Fuc(a1-3)]GlcNAc
# Method in brief: as §1
# [7] = target: Gal(a1-2)Gal
# Method in brief: as §1
# [8] = target: Gal(a1-3)Gal(b1-3)GlcNAc
# Method in brief: as §1
# [9] = target: Gal(a1-4)Gal(b1-3)GlcNAc(b1-2)Man(a1-3)[Gal(a1-4)Gal(b1-3)GlcNAc(b1-2)Man(a1-6)]Man(b1-4)GlcNAc(b1-4)GlcNAc
# Method in brief: as §1
# [10] = target: Gal(b1-3)GalNAc(a1-3)[Fuc(a1-2)]Gal(b1-4)GlcNAc
# Method in brief: as §1
# [11] = target: Gal(b1-3)GalNAc(b1-4)Gal(b1-4)Glc
# Method in brief: as §1
# [12] = target: Gal(b1-3)GlcNAc(b1-3)Gal(b1-4)GlcNAc(b1-3)Gal(b1-4)GlcNAc(b1-2)[Gal(b1-3)GlcNAc(b1-3)Gal(b1-4)GlcNAc(b1-3)Gal(b1-4)GlcNAc(b1-6)]Man(a1-6)[Gal(b1-3)GlcNAc(b1-3)Gal(b1-4)GlcNAc(b1-3)Gal(b1-4)GlcNAc(b1-2)Man(a1-3)]Man(b1-4)GlcNAc(b1-4)[Fuc(a1-6)]GlcNAc
# Method in brief: as §1
# [13] = target: Gal(b1-4)GlcNAc(b1-3)Gal(b1-4)GlcNAc(b1-2)Man(a1-3)[Gal(b1-4)GlcNAc(b1-3)Gal(b1-4)GlcNAc(b1-2)Man(a1-6)]Man(b1-4)GlcNAc(b1-4)GlcNAc
# Method in brief: as §1
# [14] = target: Gal(b1-4)GlcNAc(b1-3)Gal(b1-4)GlcNAc(b1-3)Gal(b1-4)GlcNAc(b1-3)Gal(b1-4)GlcNAc(b1-3)Gal(b1-4)GlcNAc(b1-2)[Gal(b1-4)GlcNAc(b1-3)Gal(b1-4)GlcNAc(b1-3)Gal(b1-4)GlcNAc(b1-3)Gal(b1-4)GlcNAc(b1-3)Gal(b1-4)GlcNAc(b1-6)]Man(a1-6)[Gal(b1-4)GlcNAc(b1-3)Gal(b1-4)GlcNAc(b1-3)Gal(b1-4)GlcNAc(b1-3)Gal(b1-4)GlcNAc(b1-3)Gal(b1-4)GlcNAc(b1-2)Man(a1-3)]Man(b1-4)GlcNAc(b1-4)[Fuc(a1-6)]GlcNAc
# Method in brief: as §1
# [15] = target: Gal(b1-4)GlcNAc(b1-6)Gal(b1-4)GlcNAc
# Method in brief: as §1
# [16] = target: Gal3S(b1-4)GlcNAc
# Method in brief: as §1
# [17] = target: Gal3S6S(b1-4)GlcNAc6S
# Method in brief: as §1
# [18] = target: Gal4S(b1-4)GlcNAc
# Method in brief: as §1
# [19] = target: Gal6P(b1-4)GlcNAc
# Method in brief: as §1
# [20] = target: Gal6S(b1-3)GlcNAc6S
# Method in brief: as §1
# [21] = target: Gal6S(b1-4)GlcNAc6S
# Method in brief: as §1
# [22] = target: GalNAc(b1-4)GlcNAc(b1-2)Man
# Method in brief: as §1
# [23] = target: GalNAc3S(b1-4)[Fuc(a1-3)]GlcNAc
# Method in brief: as §1
# [24] = target: GalNAc4S6S(b1-4)GlcNAc
# Method in brief: as §1
# [25] = target: Glc(a1-6)Glc(a1-6)Glc(a1-6)Glc
# Method in brief: as §1
# [26] = target: Glc(b1-6)Glc
# Method in brief: as §1
# [27] = target: GlcNAc(a1-4)Gal(b1-4)GalNAc
# Method in brief: as §1
# [28] = target: GlcNAc(b1-2)Gal(b1-3)GalNAc
# Method in brief: as §1
# [29] = target: GlcNAc(b1-3)Gal(b1-4)GlcNAc(b1-2)[GlcNAc(b1-3)Gal(b1-4)GlcNAc(b1-6)]Man(a1-6)[GlcNAc(b1-3)Gal(b1-4)GlcNAc(b1-2)Man(a1-3)]Man(b1-4)GlcNAc(b1-4)GlcNAc
# Method in brief: as §1
# [30] = target: GlcNAc(b1-3)Gal(b1-4)GlcNAc(b1-3)Gal(b1-4)GlcNAc(b1-2)[GlcNAc(b1-3)Gal(b1-4)GlcNAc(b1-3)Gal(b1-4)GlcNAc(b1-6)]Man(a1-6)[GlcNAc(b1-3)Gal(b1-4)GlcNAc(b1-3)Gal(b1-4)GlcNAc(b1-2)Man(a1-3)]Man(b1-4)GlcNAc(b1-4)[Fuc(a1-6)]GlcNAc
# Method in brief: as §1
# [31] = target: GlcNAc(b1-4)GlcNAc(b1-4)GlcNAc
# Method in brief: as §1
# [32] = target: Neu5Ac(a2-3)Gal(b1-3)GlcNAc(b1-2)Man(a1-3)[Neu5Ac(a2-3)Gal(b1-3)GlcNAc(b1-2)Man(a1-6)]Man(b1-4)GlcNAc(b1-4)GlcNAc
# Method in brief: as §1
# [33] = target: Neu5Ac(a2-3)Gal(b1-3)GlcNAc(b1-3)Gal(b1-3)GlcNAc
# Method in brief: as §1
# [34] = target: Neu5Ac(a2-3)Gal(b1-3)GlcNAc(b1-3)GalNAc
# Method in brief: as §1
# [35] = target: Neu5Ac(a2-3)Gal(b1-4)GlcNAc(b1-3)Gal
# Method in brief: as §1
# [36] = target: Neu5Ac(a2-3)Gal(b1-4)GlcNAc(b1-3)Gal(b1-4)GlcNAc(b1-6)[Gal(b1-3)]GalNAc
# Method in brief: as §1
# [37] = target: Neu5Ac(a2-3)Gal(b1-4)GlcNAc6S
# Method in brief: as §1
# [38] = target: Neu5Ac(a2-6)Gal
# Method in brief: as §1
# [39] = target: Neu5Ac(a2-6)Gal(b1-4)GlcNAc(b1-2)Man(a1-3)[GlcNAc(b1-4)][Neu5Ac(a2-6)Gal(b1-4)GlcNAc(b1-2)Man(a1-6)]Man(b1-4)GlcNAc(b1-4)GlcNAc
# Method in brief: as §1
# [40] = target: Neu5Ac(a2-6)Gal(b1-4)GlcNAc(b1-3)Gal(b1-4)[Fuc(a1-3)]GlcNAc(b1-3)Gal(b1-4)[Fuc(a1-3)]GlcNAc
# Method in brief: as §1
# [41] = target: Neu5Ac(a2-6)GalNAc(b1-4)GlcNAc6S
# Method in brief: as §1
# [42] = target: Neu5Ac(a2-8)Neu5Ac(a2-8)Neu5Ac(a2-3)Gal(b1-4)Glc
# Method in brief: as §1
# [43] = target: Neu5Gc(a2-3)Gal(b1-3)[Fuc(a1-4)]GlcNAc
# Method in brief: as §1
binder,measurement,setting,value
B1,glycan array binding signal (z-score),[1],0.179
same,glycan array binding signal (z-score),[2],0.01
same,glycan array binding signal (z-score),[3],8.57
same,glycan array binding signal (z-score),[4],2.33
same,glycan array binding signal (z-score),[5],1.65
same,glycan array binding signal (z-score),[6],-0.206
same,glycan array binding signal (z-score),[7],0.39
same,glycan array binding signal (z-score),[8],-0.404
same,glycan array binding signal (z-score),[9],-0.165
same,glycan array binding signal (z-score),[10],-0.266
same,glycan array binding signal (z-score),[11],-0.553
same,glycan array binding signal (z-score),[12],0.221
same,glycan array binding signal (z-score),[13],2.48
same,glycan array binding signal (z-score),[14],-0.342
same,glycan array binding signal (z-score),[15],-0.115
same,glycan array binding signal (z-score),[16],-0.46
same,glycan array binding signal (z-score),[17],2.81
same,glycan array binding signal (z-score),[18],-0.4
same,glycan array binding signal (z-score),[19],1.22
same,glycan array binding signal (z-score),[20],3.04
same,glycan array binding signal (z-score),[21],2.98
same,glycan array binding signal (z-score),[22],-0.038
same,glycan array binding signal (z-score),[23],0.832
same,glycan array binding signal (z-score),[24],9.76
same,glycan array binding signal (z-score),[25],-0.038
same,glycan array binding signal (z-score),[26],2.4
same,glycan array binding signal (z-score),[27],5.5
same,glycan array binding signal (z-score),[28],0.853
same,glycan array binding signal (z-score),[29],-0.881
same,glycan array binding signal (z-score),[30],-0.08
same,glycan array binding signal (z-score),[31],-0.582
same,glycan array binding signal (z-score),[32],-0.096
same,glycan array binding signal (z-score),[33],-1.04
same,glycan array binding signal (z-score),[34],0.592
same,glycan array binding signal (z-score),[35],0.469
same,glycan array binding signal (z-score),[36],-0.309
same,glycan array binding signal (z-score),[37],-0.285
same,glycan array binding signal (z-score),[38],0.316
same,glycan array binding signal (z-score),[39],0.277
same,glycan array binding signal (z-score),[40],-0.437
same,glycan array binding signal (z-score),[41],3.05
same,glycan array binding signal (z-score),[42],-0.889
same,glycan array binding signal (z-score),[43],2.55
